The supplement of paper PMC9694430

Key:
Assay in all cases: thermal shift delta Tm vs DMSO control; higher = stronger stabilization (binding)
Conditions in all cases: 12.5 µM; protein concentration 2 µM
LOC_OS02G45750-cb003 = system: LOC_OS02G45750-cb003
Summary of the method: (§1)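 Rice kinase domain constructs, made in E. coli and purified, were placed in 96-well plates at 2 μM in 19.5 μl of 100 mM potassium phosphate pH 7.5, 150 mM NaCl, 10% glycerol and 5 × SYPRO Orange, with compound in DMSO. A temperature ramp from 25°C to 95°C at 0.05°C/s was used for differential scanning fluorimetry. The melting temperature shift is a triplicate mean compared with DMSO-only protein, derived from Boltzmann fits.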

LOC_OS02G54510-cb004 = system: LOC_OS02G54510-cb004
Summary of the method: as §1

LOC_OS03G04050-cb001 = system: LOC_OS03G04050-cb001
Summary of the method: as §1

LOC_OS03G12390-cb001 = system: LOC_OS03G12390-cb001
Summary of the method: as §1

LOC_OS03G27990-cb004 = system: LOC_OS03G27990-cb004
Summary of the method: as §1

LOC_OS03G50450-cb001 = system: LOC_OS03G50450-cb001
Summary of the method: as §1

LOC_OS03G50810-cb003 = system: LOC_OS03G50810-cb003
Summary of the method: as §1

LOC_OS04G35114-cb001 = system: LOC_OS04G35114-cb001
Summary of the method: as §1

LOC_OS04G38480-cb003 = system: T1, LOC_OS04G38480-cb003
T1 sequence (whole entry): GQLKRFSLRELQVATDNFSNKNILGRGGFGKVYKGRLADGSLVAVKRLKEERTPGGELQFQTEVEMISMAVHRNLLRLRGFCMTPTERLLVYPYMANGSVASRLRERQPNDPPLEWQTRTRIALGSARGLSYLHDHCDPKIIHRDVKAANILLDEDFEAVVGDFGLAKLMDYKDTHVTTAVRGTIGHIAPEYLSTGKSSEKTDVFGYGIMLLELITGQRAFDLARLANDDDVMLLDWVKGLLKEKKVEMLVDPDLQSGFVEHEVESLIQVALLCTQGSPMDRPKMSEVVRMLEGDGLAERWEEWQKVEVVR
Summary of the method: as §1

LOC_OS04G41100-cb001 = system: T2, LOC_OS04G41100-cb001
T2 sequence (whole entry): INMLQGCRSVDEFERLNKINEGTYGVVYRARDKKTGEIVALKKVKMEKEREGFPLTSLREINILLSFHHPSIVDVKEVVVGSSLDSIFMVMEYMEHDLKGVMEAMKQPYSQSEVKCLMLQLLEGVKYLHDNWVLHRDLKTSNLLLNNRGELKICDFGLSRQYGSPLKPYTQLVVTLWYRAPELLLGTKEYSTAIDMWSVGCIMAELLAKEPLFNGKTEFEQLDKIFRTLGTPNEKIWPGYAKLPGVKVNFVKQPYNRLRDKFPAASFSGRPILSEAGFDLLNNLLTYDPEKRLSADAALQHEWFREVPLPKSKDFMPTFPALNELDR
Summary of the method: as §1
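Note: purified Escherichia coli-expressed rice kinase domain construct.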

Row | SMILES | thermal shift delta Tm (LOC_OS02G45750-cb003) [°C] | thermal shift delta Tm (LOC_OS02G54510-cb004) [°C] | thermal shift delta Tm (LOC_OS03G04050-cb001) [°C] | thermal shift delta Tm (LOC_OS03G12390-cb001) [°C] | thermal shift delta Tm (LOC_OS03G27990-cb004) [°C] | thermal shift delta Tm (LOC_OS03G50450-cb001) [°C] | thermal shift delta Tm (LOC_OS03G50810-cb003) [°C] | thermal shift delta Tm (LOC_OS04G35114-cb001) [°C] | thermal shift delta Tm (LOC_OS04G38480-cb003) [°C] | thermal shift delta Tm (LOC_OS04G41100-cb001) [°C]
1 | CNC(=O)CN1CCC(Oc2cc3c(Nc4cccc(Cl)c4F)ncnc3cc2OC)CC1 [Sapitinib (AZD8931)] | 0.58 | 0.5 | -0.02 | 0.79 | 0.05 | 0.05 | 0.22 | 3.22 | 0.11 | 0.35
2 | Cc1ccc(Nc2nccc(N(C)c3ccc4c(C)n(C)nc4c3)n2)cc1S(N)(=O)=O [Pazopanib] | 3.24 | 0.61 | 0.35 | 0.19 | 0.23 | 0.21 | 0.98 | 4.53 | 1.63 | 3.44
3 | CN1CCN(c2ccc3nc(-c4c(N)c5c(F)cccc5[nH]c4=O)[nH]c3c2)CC1 [Dovitinib (TKI258) Lactate] | 16.7 | 2.48 | 1.03 | 5.56 | 8.6 | 5.37 | 7.48 | 10 | 3.95 | 1.24
4 | COc1cc(Nc2ncc(F)c(Nc3ccc4c(n3)N(COP(=O)(O)O)C(=O)C(C)(C)O4)n2)cc(OC)c1OC [Fostamatinib (R788)] | 4.51 | 2.89 | 0.44 | 7.17 | 2.16 | 10.5 | 3.97 | 3.46 | 4.1 | 0.47
5 | Cc1n[nH]c2ncc(C(=O)N3CCC[C@H]3c3ccc(Cl)cc3)cc12 | 0.21 | 0.12 | 0.41 | 0.13 | 0.35 | 0.17 | 0.18 | 0.28 | 0.98 | 0.46
6 | CCS(=O)(=O)N1CC(CC#N)(n2cc(-c3ncnc4[nH]ccc34)cn2)C1 | 2.13 | 1.15 | 0.77 | 1.62 | 0.66 | 1.09 | 0.62 | 1.29 | 0.44 | 0.43
7 | COc1ccc(-c2cc3nccn3c(Nc3ncccc3C(N)=O)n2)cc1OC | 1.94 | 0.42 | 0.72 | 6.82 | 0.56 | 1.07 | 1.24 | 1.36 | 1.69 | 1.04
8 | Oc1cc(O)cc(/C=C/c2ccc(O)c(O)c2)c1 [Piceatannol] | -0.87 | 0.68 | 0.78 | -0.65 | 0.48 | 0.23 | 0.47 | 0.4 | 1.45 | 0.8
9 | COc1ccc(-c2cc3c(C)nc(N)nc3n([C@H]3CC[C@H](OCCO)CC3)c2=O)cn1 | 0.52 | 0.05 | 0.5 | 0.41 | 0.17 | 0.14 | 0.45 | 0.77 | 1.08 | 0.32
10 | COc1cccc(-c2cc(=O)c3ccccc3o2)c1N | -0.15 | 0.15 | 0.23 | 0.21 | 0.01 | 0.16 | 0.04 | 0.26 | -0.06 | 0.2
